Measurements: PubChem BioAssay
Records with an inconclusive call do not appear. Calls of active or inactive are those of the source. Cut-off read from the data, not from the text of the source, unless noted: active = percent of DMSO control GFP below about 86%; inactive = the rest, inconclusive results apart.

Assays:
[1] = rapamycin-like changes in RPL19A-GFP expression – cell-based, S. cerevisiae, multiplex flow cytometry, primary screen (AID 1862);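 note: lower values mimic rapamycin by blocking the RPL19A rise seen in DMSO cells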; conditions: S. cerevisiae RPL19A-GFP strain, flow cytometry fluorescence, 3 h; at 10 µM; stronger effect = lower value
[2] = TOR pathway GLN3 branch reporter MEP2-GFP changes – S. cerevisiae, multiplex flow cytometry, primary screen (AID 1867;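 active = GFP response, as percent of the DMSO control, above the screen-wide mean plus 3 SD, about 139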;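 note: median GFP channel fluorescence of barcode-gated MEP2-GFP cells measured by flow cytometry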); conditions: S. cerevisiae MEP2-GFP strain, 3 h, at 10 µM, stronger effect = higher value, 100% means same as DMSO wells
[3] = TOR pathway RTG branch CIT2 reporter changes – S. cerevisiae, GFP fusion, multiplex flow cytometry, primary screen (AID 1870;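 active = percent response above a set limit, the screen-wide mean plus 3 SD, cut at about 130% in these data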;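 note: barcoded CIT2-GFP strain pooled with four other GFP strains with rapamycin as positive control; median GFP fluorescence per well over plate mean of DMSO wells so 100% = DMSO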); conditions: S. cerevisiae CIT2-GFP expression, 3 h, at 10 µM, stronger effect = higher value
[4] = TOR pathway LAP4-GFP level changes – S. cerevisiae, multiplex flow cytometry, primary screen (AID 1873;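 active = GFP signal, as percent of the solvent control, above the screen mean plus 3 SD, about 149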); conditions: S. cerevisiae LAP4-GFP expression, 3 h, at 10 µM, stronger effect = higher value
[5] = yeast AGP1-GFP level changes, GLN3 branch – cell-based, multiplex flow cytometry, S. cerevisiae, primary screen (AID 1887;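 active = GFP signal above the screen-wide mean plus 3 SD, that is over about 124.5% of the solvent control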;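 note: AGP1-GFP fusion strain of S. cerevisiae within a five-strain barcoded multiplex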); conditions: 3 h, at 10 µM, stronger effect = higher value
[6] = reduced mouse 2C T cell binding to pMHC/ICAM-1 vesicles – MLPCN validation set, flow cytometry, LFA-1/ICAM-1 modulator project, pilot screen (AID 2523;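 active = response below a set limit, under 55% cells CD8-positive and vesicle-bound, and CD8 cells' 90th-percentile brightness under 279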;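 for vesicle binding response: mean PE anti-B7-1 fluorescence of CD8+ cells relative to row control; 100% = QL9-loaded vesicles with DMSO vehicle in the same plate row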); conditions: 2C mouse CD8+ T cells, at 7 µM, stronger effect = lower value; double positive events: measured here: CD8+/vesicle+ event percentage
[7] = target: Integrin beta-1 (Homo sapiens) + Integrin alpha-4 (Homo sapiens) (UniProt P13612+P05556); assay: alpha4beta1 integrin LIBS antibody binding reduction – U937 cells, HUTS-21 mAb, flow cytometry, validation set, VLA-4 allosteric modulator project, pilot screen (AID 2674;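 active = inhibition above 50%, about 3 SD of the validation set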;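 note: antibody binding induced by the VLA-4 ligand LDV present at three times its Kd; 0% = LDV ligand with antibody and no compound and 100% = antibody without LDV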); conditions: HUTS-21 LIBS mAb binding, at 6.7 µM, stronger effect = higher value, binding induced by LDV ligand
[8] = calorie-restriction mimetic ROS inhibitors, yeast – validation compound set, pilot screen (AID 2706;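 active = superoxide response below 65% of plate, a cut near 3 SD across the whole screen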;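 note: yeast exposed to compound for one week at 30 degrees C before staining; 100% = mean of all compound wells on the same plate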); conditions: S. cerevisiae aging, superoxide DHE fluorescence; at 10 µM, stronger effect = lower value
[9] = target: Beta-adrenergic receptor kinase 1 (Homo sapiens) (UniProt P25098); assay: GRK2 binders displacing RNA aptamer, biochemical, validation, human GRK2, bead flow cytometry (AID 488806;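 active = aptamer binding inhibition above 30%, about 3 SD of noise from non-fluorescent compounds; inactive = inhibition at or below 30%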); conditions: bead-bound GRK2, FAM-aptamer displacement, at 10 µM, stronger effect = higher value
[10] = target: AP-2 complex subunit beta (Homo sapiens) (UniProt P63010); assay: beta-arrestin/AP2 interaction blockers – biochemical, validation set, GST-AP2 beads, flow cytometry, pilot screen (AID 504541;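 active = inhibition above 54%, about 3 SD of non-fluorescent compounds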;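 note: AP2 carries R879A mutation and is captured from E. coli lysate; bead-bound FITC arrestin peptide fluorescence measuring arrestin peptide binding to AP2; 0% = DMSO wells and 100% = excess unlabeled arrestin peptide control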); conditions: FITC arrestin peptide, at 10 µM, stronger effect = higher value, AP2 beta2 appendage fragment, R879A mutant
[11] = cytosolic pH regulators acting via V-ATPase – S. cerevisiae, pHLuorin, HTS validation (AID 504600; in the data active = response above about 15%;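 note: plate controls were DMSO for no effect and reference compound for full effect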); conditions: V-ATPase proton transport, at 10 µM, stronger effect = higher value
[12] = test system: anti-desmoglein-3 scFv antibody binding to human DSG3; assay: blockers of pathogenic pemphigus antibody–desmoglein-3 binding – biochemical, validation compound set, bead-based, flow cytometry, pilot screen (AID 588368;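 active = binding below the plate cutoff, the plate median minus 3 SD, with a reading above zero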;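 note: signal is the median channel fluorescence of bead-bound GFP antibody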); conditions: Protein G beads, DSG3-Fc, scFv-GFP binding, at 10 µM, stronger effect = lower value
[13] = Nile Red efflux blockade in pump-expressing yeast – validation compound set, multiplex, phenotypic, pilot screen (AID 588506;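 active = efflux inhibition above 0.42, the validation set average plus 4 SD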;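 note: Nile Red retained in cells so higher fluorescence means more efflux inhibition; 0 = negative control wells and 1 = enniatin B 25 µM full block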); conditions: S. cerevisiae pump-expressing triplex, Nile Red efflux flow cytometry; at 10 µM; stronger effect = higher value; the pumps come from Candida albicans
[14] = target: ATP-binding cassette sub-family B member 6 (Homo sapiens) (UniProt Q9NP58); assay: blockers of ABCB6-driven porphyrin uptake – K562-ABCB6 cells, flow cytometry, validation set, pilot screen (AID 588550;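 active = inhibition above the screen-wide mean plus 3 SD, about 51%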;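 note: 0% = DMSO wells and 100% = benzethonium chloride 70 µM positive control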); conditions: K562-ABCB6 porphyrin accumulation, 1 h, at 10 µM, stronger effect = higher value
[15] = AML differentiation inducers, ER-HoxA9 marrow cells – cell-based, GFP/MAC1 double positive, flow cytometry, validation set, primary screen (AID 588685;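 active = differentiation response of at least 50%, scaled between solvent and reference control, from cells with both markers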;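 note: compound exposure lasts four days before antibody staining and flow analysis; 0% = DMSO wells and 100% = 5 µM fulvestrant positive control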); conditions: stronger effect = higher value, normalized: vehicle 0, fulvestrant 100

Sequence of ATP-binding cassette sub-family B member 6 (Homo sapiens) (Q9NP58 whole entry, looked up): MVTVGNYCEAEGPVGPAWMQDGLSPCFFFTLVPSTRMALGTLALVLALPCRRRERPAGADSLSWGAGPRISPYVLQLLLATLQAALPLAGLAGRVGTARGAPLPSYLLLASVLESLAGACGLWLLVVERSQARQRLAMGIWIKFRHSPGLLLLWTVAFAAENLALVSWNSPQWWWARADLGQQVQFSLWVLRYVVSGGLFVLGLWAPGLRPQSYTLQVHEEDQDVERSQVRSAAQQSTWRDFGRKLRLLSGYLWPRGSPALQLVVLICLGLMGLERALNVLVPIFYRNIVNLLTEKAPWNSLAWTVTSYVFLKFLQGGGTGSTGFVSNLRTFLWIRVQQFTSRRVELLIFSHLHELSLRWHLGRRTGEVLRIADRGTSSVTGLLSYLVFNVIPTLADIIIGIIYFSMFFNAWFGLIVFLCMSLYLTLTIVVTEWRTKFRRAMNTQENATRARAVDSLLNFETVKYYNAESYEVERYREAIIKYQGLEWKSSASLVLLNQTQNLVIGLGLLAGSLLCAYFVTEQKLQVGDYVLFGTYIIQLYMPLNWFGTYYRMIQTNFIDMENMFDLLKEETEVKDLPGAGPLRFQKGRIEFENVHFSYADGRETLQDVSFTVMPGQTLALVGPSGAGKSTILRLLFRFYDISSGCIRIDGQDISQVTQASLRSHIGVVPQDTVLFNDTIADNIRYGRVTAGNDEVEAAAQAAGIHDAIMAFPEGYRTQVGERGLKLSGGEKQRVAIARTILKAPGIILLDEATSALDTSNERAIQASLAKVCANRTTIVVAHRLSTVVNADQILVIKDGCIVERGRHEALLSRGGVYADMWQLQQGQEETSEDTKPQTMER
Sequence of Integrin beta-1 (Homo sapiens) + Integrin alpha-4 (Homo sapiens) (P05556 whole entry, looked up): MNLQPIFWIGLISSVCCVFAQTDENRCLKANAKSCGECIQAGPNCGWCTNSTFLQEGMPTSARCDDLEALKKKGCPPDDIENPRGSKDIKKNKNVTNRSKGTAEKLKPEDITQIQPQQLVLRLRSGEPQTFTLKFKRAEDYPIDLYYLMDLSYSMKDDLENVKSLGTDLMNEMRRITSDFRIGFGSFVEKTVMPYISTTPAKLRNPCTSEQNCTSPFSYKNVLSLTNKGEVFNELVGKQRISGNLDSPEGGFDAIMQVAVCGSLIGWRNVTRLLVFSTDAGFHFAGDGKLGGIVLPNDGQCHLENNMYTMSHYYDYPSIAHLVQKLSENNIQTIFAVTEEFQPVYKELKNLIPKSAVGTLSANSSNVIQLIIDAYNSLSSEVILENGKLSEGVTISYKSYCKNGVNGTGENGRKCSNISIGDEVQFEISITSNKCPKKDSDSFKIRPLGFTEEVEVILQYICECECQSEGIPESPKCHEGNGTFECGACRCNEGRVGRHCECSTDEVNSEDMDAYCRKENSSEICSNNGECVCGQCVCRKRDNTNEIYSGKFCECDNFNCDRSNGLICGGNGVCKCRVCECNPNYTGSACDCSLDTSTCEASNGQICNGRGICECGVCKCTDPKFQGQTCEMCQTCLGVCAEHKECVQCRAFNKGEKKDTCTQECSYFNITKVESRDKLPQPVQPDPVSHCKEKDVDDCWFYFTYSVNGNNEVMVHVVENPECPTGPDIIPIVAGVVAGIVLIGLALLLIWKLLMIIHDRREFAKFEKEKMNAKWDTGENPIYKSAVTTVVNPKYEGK
Sequence of Integrin beta-1 (Homo sapiens) + Integrin alpha-4 (Homo sapiens) (P13612 whole entry, looked up): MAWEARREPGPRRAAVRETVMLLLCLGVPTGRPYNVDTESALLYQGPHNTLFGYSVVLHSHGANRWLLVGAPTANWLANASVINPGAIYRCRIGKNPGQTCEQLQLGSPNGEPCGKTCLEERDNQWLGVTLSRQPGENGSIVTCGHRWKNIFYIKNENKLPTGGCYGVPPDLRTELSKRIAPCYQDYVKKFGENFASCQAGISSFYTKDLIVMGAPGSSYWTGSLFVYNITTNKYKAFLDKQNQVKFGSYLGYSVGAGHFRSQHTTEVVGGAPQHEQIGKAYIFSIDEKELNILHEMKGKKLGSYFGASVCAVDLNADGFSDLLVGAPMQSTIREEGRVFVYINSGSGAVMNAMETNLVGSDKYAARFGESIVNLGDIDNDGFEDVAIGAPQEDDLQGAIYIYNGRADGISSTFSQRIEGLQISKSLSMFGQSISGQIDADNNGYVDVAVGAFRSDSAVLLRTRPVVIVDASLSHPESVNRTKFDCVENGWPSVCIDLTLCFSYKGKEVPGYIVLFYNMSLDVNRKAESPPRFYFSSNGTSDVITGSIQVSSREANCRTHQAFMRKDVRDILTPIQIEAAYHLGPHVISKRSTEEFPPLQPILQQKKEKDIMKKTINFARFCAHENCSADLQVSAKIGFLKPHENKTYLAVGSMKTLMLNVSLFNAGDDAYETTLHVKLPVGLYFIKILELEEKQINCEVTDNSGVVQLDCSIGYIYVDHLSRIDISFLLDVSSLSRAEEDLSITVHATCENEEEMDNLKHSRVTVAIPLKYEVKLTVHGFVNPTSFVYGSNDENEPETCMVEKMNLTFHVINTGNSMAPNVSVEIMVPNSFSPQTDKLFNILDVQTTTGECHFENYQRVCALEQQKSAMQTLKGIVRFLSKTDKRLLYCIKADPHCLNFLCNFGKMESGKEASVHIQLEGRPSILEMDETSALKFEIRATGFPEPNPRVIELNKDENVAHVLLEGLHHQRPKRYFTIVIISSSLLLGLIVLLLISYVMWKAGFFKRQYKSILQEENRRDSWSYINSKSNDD
Sequence of AP-2 complex subunit beta (Homo sapiens) (P63010 whole entry, looked up, the tested form may be a part, one chain of several): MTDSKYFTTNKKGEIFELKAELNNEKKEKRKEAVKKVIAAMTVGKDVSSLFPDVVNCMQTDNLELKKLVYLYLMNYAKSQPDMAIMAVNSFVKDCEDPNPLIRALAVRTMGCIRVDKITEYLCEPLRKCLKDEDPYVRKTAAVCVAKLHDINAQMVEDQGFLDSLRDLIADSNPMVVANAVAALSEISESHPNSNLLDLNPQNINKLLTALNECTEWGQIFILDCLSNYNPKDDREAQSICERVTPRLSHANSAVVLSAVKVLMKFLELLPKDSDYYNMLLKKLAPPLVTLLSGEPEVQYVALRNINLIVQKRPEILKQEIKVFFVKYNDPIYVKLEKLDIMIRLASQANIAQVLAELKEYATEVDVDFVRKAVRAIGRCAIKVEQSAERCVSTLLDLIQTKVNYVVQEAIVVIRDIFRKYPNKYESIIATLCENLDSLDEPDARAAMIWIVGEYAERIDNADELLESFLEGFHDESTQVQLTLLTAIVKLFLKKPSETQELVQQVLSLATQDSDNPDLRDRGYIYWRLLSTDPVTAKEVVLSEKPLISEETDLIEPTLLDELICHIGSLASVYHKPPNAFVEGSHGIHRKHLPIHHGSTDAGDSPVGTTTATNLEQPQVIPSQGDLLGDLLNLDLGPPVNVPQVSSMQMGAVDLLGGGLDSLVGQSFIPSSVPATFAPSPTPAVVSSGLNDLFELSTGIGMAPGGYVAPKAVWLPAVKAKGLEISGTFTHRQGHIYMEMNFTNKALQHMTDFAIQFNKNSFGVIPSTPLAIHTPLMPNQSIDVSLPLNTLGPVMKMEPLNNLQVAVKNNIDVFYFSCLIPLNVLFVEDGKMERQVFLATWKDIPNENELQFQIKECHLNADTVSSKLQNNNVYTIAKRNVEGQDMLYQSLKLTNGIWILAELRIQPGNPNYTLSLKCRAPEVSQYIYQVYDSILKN
Sequence of Beta-adrenergic receptor kinase 1 (Homo sapiens) (P25098 whole entry, looked up): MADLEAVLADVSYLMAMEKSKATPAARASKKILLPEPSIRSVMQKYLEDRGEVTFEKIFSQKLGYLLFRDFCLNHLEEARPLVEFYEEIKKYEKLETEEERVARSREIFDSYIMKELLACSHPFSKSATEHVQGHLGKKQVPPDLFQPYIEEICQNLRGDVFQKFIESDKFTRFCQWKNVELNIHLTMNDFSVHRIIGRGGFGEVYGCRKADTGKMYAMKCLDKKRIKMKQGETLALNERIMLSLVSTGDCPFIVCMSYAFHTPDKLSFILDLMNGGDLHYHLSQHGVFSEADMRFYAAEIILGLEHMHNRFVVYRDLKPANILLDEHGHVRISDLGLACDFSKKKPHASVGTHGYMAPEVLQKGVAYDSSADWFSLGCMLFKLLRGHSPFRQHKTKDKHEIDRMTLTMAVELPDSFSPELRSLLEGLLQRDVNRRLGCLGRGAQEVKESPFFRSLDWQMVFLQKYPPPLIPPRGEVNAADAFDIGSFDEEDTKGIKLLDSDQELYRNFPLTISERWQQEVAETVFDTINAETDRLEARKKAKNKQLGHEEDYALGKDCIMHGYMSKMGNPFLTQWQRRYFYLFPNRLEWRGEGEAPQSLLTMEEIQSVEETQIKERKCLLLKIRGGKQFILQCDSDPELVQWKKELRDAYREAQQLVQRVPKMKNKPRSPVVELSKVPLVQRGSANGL

NC(=O)OCC(COC(N)=O)c1ccccc1
inactive: percent of DMSO control GFP [1] 104% | GFP response vs DMSO [2] 98.9% | percent response of DMSO control [3] 102% | GFP response vs DMSO [4] 92.3% | GFP response, % of DMSO [5] 103% | vesicle binding response [6] 160% | inhibition [7] 1.62% | superoxide response (% of plate) [8] 92.5% | aptamer binding inhibition [9] 4% | inhibition [10] -15.7% | response [11] -9.57% | binding (% of control) [12] 103% | efflux inhibition (fraction of control) [13] -0.09 | inhibition [14] 5% | differentiation response [15] -1.82%
58.1%: double positive events [6]

COc1ccc(OCC(=O)N2c3ccc(C)cc3C3CN(C)CCC32)cc1 (centres undefined)
69.1%: double positive events [6]
inactive: percent of DMSO control GFP [1] 104% | GFP response vs DMSO [2] 101% | percent response of DMSO control [3] 105% | GFP response vs DMSO [4] 98.4% | GFP response, % of DMSO [5] 96.1% | vesicle binding response [6] 238% | inhibition [7] 10% | superoxide response (% of plate) [8] 90.6% | aptamer binding inhibition [9] -10% | inhibition [10] -6.29% | response [11] -0.64% | binding (% of control) [12] 106% | efflux inhibition (fraction of control) [13] 0.33 | inhibition [14] 5% | differentiation response [15] 32.1%

CCOC(=O)Nc1ccc2c(c1)N(C(=O)CCN1CCOCC1)c1ccccc1S2
inactive: percent of DMSO control GFP [1] 107% | GFP response vs DMSO [2] 102% | percent response of DMSO control [3] 109% | GFP response vs DMSO [4] 92.3% | GFP response, % of DMSO [5] 109% | vesicle binding response [6] 120% | inhibition [7] -8.64% | superoxide response (% of plate) [8] 106% | aptamer binding inhibition [9] 0% | inhibition [10] 9.79% | response [11] -2.72% | binding (% of control) [12] 97.3% | efflux inhibition (fraction of control) [13] -0.43 | inhibition [14] 8% | differentiation response [15] -8.27%
48.8%: double positive events [6]

CC(=O)Nc1ccc(OS(=O)(=O)c2c(C)cc(C)cc2C)cc1
inactive: percent of DMSO control GFP [1] 99% | GFP response vs DMSO [2] 92.8% | percent response of DMSO control [3] 98.8% | GFP response vs DMSO [4] 96.4% | GFP response, % of DMSO [5] 86.7% | vesicle binding response [6] 166% | inhibition [7] 10.9% | superoxide response (% of plate) [8] 99.6% | aptamer binding inhibition [9] -1% | inhibition [10] -5.36% | response [11] 0.9% | binding (% of control) [12] 102% | efflux inhibition (fraction of control) [13] -0.2 | inhibition [14] 8% | differentiation response [15] -18%
47.1%: double positive events [6]

CC(=O)O[C@H]1C(=O)[C@@]2(C)[C@H]([C@H](OC(=O)c3ccccc3)[C@]3(O)C[C@H](OC(=O)[C@H](O)C(NC(=O)c4ccccc4)c4ccccc4)C(C)=C1C3(C)C)[C@]1(OC(C)=O)CO[C@@H]1C[C@@H]2O (some centres undefined)
active: efflux inhibition (fraction of control) [13] 0.63
55.6%: double positive events [6]
inactive: percent of DMSO control GFP [1] 106% | GFP response vs DMSO [2] 99.9% | percent response of DMSO control [3] 103% | GFP response vs DMSO [4] 90.3% | GFP response, % of DMSO [5] 97.3% | vesicle binding response [6] 162% | inhibition [7] 5.36% | superoxide response (% of plate) [8] 99% | aptamer binding inhibition [9] 3% | inhibition [10] 2.22% | response [11] -2.34% | binding (% of control) [12] 94.6% | inhibition [14] 7% | differentiation response [15] 9.49%

CC(C)NCC(O)COc1ccc(CCOCC2CC2)cc1 (centres undefined)
inactive: percent of DMSO control GFP [1] 103% | GFP response vs DMSO [2] 102% | percent response of DMSO control [3] 109% | GFP response vs DMSO [4] 111% | GFP response, % of DMSO [5] 108% | vesicle binding response [6] 215% | inhibition [7] -10.5% | superoxide response (% of plate) [8] 93.3% | aptamer binding inhibition [9] -6% | inhibition [10] -20.5% | response [11] 9.7% | binding (% of control) [12] 103% | efflux inhibition (fraction of control) [13] 0.03 | inhibition [14] -3% | differentiation response [15] 7.13%
63.7%: double positive events [6]

CC1(C)S[C@@H]2[C@H](NC(=O)C(C(=O)O)c3ccccc3)C(=O)N2[C@H]1C(=O)O (some centres undefined)
53.1%: double positive events [6]
inactive: percent of DMSO control GFP [1] 96.3% | GFP response vs DMSO [2] 94.8% | percent response of DMSO control [3] 105% | GFP response vs DMSO [4] 88.3% | GFP response, % of DMSO [5] 98.5% | vesicle binding response [6] 212% | inhibition [7] 2.56% | superoxide response (% of plate) [8] 108% | aptamer binding inhibition [9] 4% | inhibition [10] 1.78% | response [11] -1.48% | binding (% of control) [12] 97.2% | efflux inhibition (fraction of control) [13] -0.12 | inhibition [14] 9% | differentiation response [15] 1.41%

CC(=O)OCC(=O)[C@@]12OC3(CCCC3)O[C@@H]1C[C@H]1[C@@H]3CCC4=CC(=O)C=C[C@]4(C)[C@@]3(F)[C@@H](O)C[C@@]12C
inactive: percent of DMSO control GFP [1] 98.5% | GFP response vs DMSO [2] 96.9% | percent response of DMSO control [3] 99.8% | GFP response vs DMSO [4] 106% | GFP response, % of DMSO [5] 101% | vesicle binding response [6] 173% | inhibition [7] -12.4% | superoxide response (% of plate) [8] 97% | aptamer binding inhibition [9] 2% | inhibition [10] 26.6% | response [11] -4.26% | binding (% of control) [12] 96.4% | inhibition [14] 6% | differentiation response [15] -3.43%
active: efflux inhibition (fraction of control) [13] 0.9
61.4%: double positive events [6]

CCOC(=O)c1ccc(N2C(=O)C(CC(N)=O)N(CCc3ccc(OC)c(OC)c3)C2=S)cc1 (centres undefined)
active: efflux inhibition (fraction of control) [13] 0.75
46.3%: double positive events [6]
inactive: percent of DMSO control GFP [1] 96.9% | GFP response vs DMSO [2] 105% | percent response of DMSO control [3] 94.9% | GFP response vs DMSO [4] 96.4% | GFP response, % of DMSO [5] 88.8% | vesicle binding response [6] 153% | inhibition [7] -10.5% | superoxide response (% of plate) [8] 107% | aptamer binding inhibition [9] 2% | inhibition [10] 18.9% | response [11] 1.03% | binding (% of control) [12] 97.2% | inhibition [14] 21% | differentiation response [15] -21.2%
